High-throughput results from PubChem.
PfHsp40 rescue: rescue of PfHsp40-mediated yeast toxicity; growth rescue, % at 12.5 µM; S. cerevisiae expressing PfHsp40, growth rescue, ATP luminescence; AID 504582; actives 0.68% (n = 340,000); in the data active = growth rescue above about 28%, passing the limit was not always enough;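 note: yeast W303a lacking pdr1 and pdr3 grown in galactose medium; growth measured after three days at 30 °C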
RN4220 kill: kills Staphylococcus aureus RN4220; AID 1259311; actives 0.33% (n = 330,000); S. aureus RN4220 growth, OD600, 16 h; inhibition, % (test concentration not listed); in the data active = inhibition above about 85%
CCHF vOTU inh: blocks the CCHF virus ovarian tumor domain protease; CCHFV vOTU protease, Pep-AMC fluorescence; inhibition, % at 11.5 µM; actives 0.55% (n = 370,000); in the data active = inhibition above about 30%
PrPC surface inh: inhibitors of human cell surface prion protein PrPC. P04156. TR-FRET read-out. inhibition, % at 13.8 µM. actives 0.43% (n = 370,000); in the data active = inhibition above about 24%
PrP UTR inh: suppresses PrP 5' UTR mRNA reporter expression. cell-based PrP 5' UTR mRNA reporter, plate reader. inhibition, % (concentration not given with the values). actives 0.35% (n = 340,000). AID 488862; in the data active = inhibition above about 52%
ugtP null kill: kills S. aureus RN4220 lacking UgtP; S. aureus RN4220 ugtP deletion, OD600 growth, 16 h; growth inhibition, % (no concentration beside the values); actives 0.54% (n = 330,000); AID 1259309; in the data active = growth inhibition above about 68%
PrPC confirm: cell surface PrPC inhibition, TR-FRET confirmation. AID 743200. shares compounds with PrPC surface inh. inhibition, % at 13.8 µM. actives 65% (n = 1,500). cell surface PrPC level; in the data active = inhibition above about 25%
LD9 tox: kills or reduces viability of LD9 cells in PrPc counter-screen. AID 743201. actives 29% (n = 1,500). shares compounds with PrPC surface inh. LD9 cells cytotoxicity, luminescence viability. inhibition, % at 13.8 µM; in the data active = inhibition above about 9.5%
A number is an active result; . = inactive; ? = inconclusive; / = no result shown. Compounds with a hit are over-represented: about 2.1% of the library has one in this group of screens.

SMILES	PfHsp40 rescue	RN4220 kill	CCHF vOTU inh	PrPC surface inh	PrP UTR inh	ugtP null kill	PrPC confirm	LD9 tox
Cc1cccc(C(=O)OC2C(C)NS(=O)(=O)C3CC4C=C[C@]23O4)c1 (stereo partly drawn)	/	.	/	/	/	.	/	/
CC(C)C(=O)NC(c1ccc(Cl)cc1Cl)c1ccc2cccnc2c1O (stereo not drawn)	.	.	.	29.6	.	.	25.3	9.8
O=C(COc1ccc2ccccc2c1Br)NC(=S)Nc1cccc(CO)c1	.	.	.	61.2	.	.	66.1	.
Cn1c(=O)c2c(nc(CN3CCc4ccccc4C3)n2CCCO)n(C)c1=O	.	.	.	.	.	.	/	/
COc1ccc(C2CC(=O)C=C(C=CCc3ccccc3)C2)cc1 (stereo not drawn)	/	.	/	/	/	.	/	/
Cc1nc(Nc2nc(CSc3nc4ccccc4[nH]3)cc(=O)[nH]2)nc2ccccc12	.	/	.	34	.	/	46	20
CCCC(=O)NC(c1ccccc1Cl)c1ccc2cccnc2c1O (stereo not drawn)	?	/	.	26.9	.	/	28.0	33.6
N#Cc1ccccc1OCCCN1CCC(Cc2ccccc2)CC1	.	.	.	25.5	.	.	.	10.3
CN(C)S(=O)(=O)c1cccc(-c2nn(-c3ccccc3)cc2/C=C(/C#N)C(=O)NCc2ccco2)c1	.	.	.	28.9	.	.	.	.
CCOC(=O)c1ccc(NC(=O)C2CCCN(S(=O)(=O)c3ccc(F)cc3)C2)cc1 (stereo not drawn)	.	.	.	30	.	.	.	.
O=[As](O)(O)c1ccc(N=Nc2ccc(O)cc2)cc1	.	.	.	.	.	.	/	/
CN(c1ccccc1)S(=O)(=O)c1ccc(NC(=O)c2nc(S(C)(=O)=O)ncc2Cl)cc1	.	/	.	41.2	.	/	93.3	97.8
COc1ccc(/C=c2\s/c(=C/C(=O)c3ccc(C)cc3)[nH]c2=O)c(OC)c1	.	/	.	.	.	/	/	/
CCCCOCCCNc1ncnc2c1[nH]c1ccccc12	.	.	.	31.4	.	.	24.4	17.4
Cc1cccc(NC(=O)CSc2nnc(-c3ccncc3)n2CC2CCCO2)c1 (stereo not drawn)	.	.	.	60.3	.	.	.	.
CCC(C)C(CN)NCC1(c2ccccc2)CC1 (stereo not drawn)	/	.	/	/	/	.	/	/
C[C@@]12C(=O)N(c3cccc(F)c3)C(=O)N1[C@@H]1c3ccccc3OC[C@@H]1[C@H]2c1ccccc1	.	/	.	29	.	/	.	.
Brc1cc(Br)c2ncnc(N3CCCCC3)c2c1	.	.	.	75.5	.	.	111.0	.
CSc1ccccc1-c1n[nH]c(=S)o1	/	.	.	66.1	.	.	83.2	.
O=C(Nc1ccc(Cl)c(-c2nc3ccccc3[nH]2)c1)c1ccc2c(c1)OCO2	.	.	.	.	.	.	/	/
Cc1c(C(=O)NCCSCc2c(F)cccc2Cl)cnn1-c1ccc(F)cc1	.	.	.	.	.	.	/	/
CC1ON(C2CCCCC2)C2c3nc4ccccc4n3CC12 (stereo not drawn)	/	.	/	/	/	.	/	/
CO[C@H]([C@H](C)/C=C/N(C)C=O)[C@@H](C)C(=O)CC[C@H](C)[C@H](O)[C@H](C)[C@H]1OC(=O)/C=C/C(C)=C/C[C@H](O)C[C@@H]2C=CC[C@@H](C[C@H](OC)[C@@H](CO)[C@@H](OC)C[C@@H](OC)[C@@H]1C)O2	/	/	/	38.3	/	/	34.2	24.5
